Data reported in PubChem BioAssay AID1159580 (chemical genetic matrix, 2015).
Where “and” joins values, the source holds several entries; their conditions need not be identical. Identical values can stand only once. The whole screen tested about 5,500 compounds, of which about 2,000 (36%) were called active. About 18% were inconclusive and are not listed. Cut-off read from the data, not from the text of the source: active = normalized growth mostly below about 0.91 (no sharp cut-off); inconclusive = no clear call, values can overlap the other calls; inactive = mostly above about 0.92. This is one part of the list.

Test: chemical genetic growth profiling, strain panel (AID 1159580);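 note: tested at 20 µM; growth read once vehicle control cultures reached saturation at 30 °C; 1 = growth at the plate median or of vehicle wells; lower values mean less growth of the strain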
Details: S. cerevisiae deletion strains, growth OD

Measured: normalized growth

CCNC(=O)CC[C@H](N)C(=O)O
inactive: locus YAL021C, strain ccr4, active compounds read low 0.995 | locus YAL026C, strain drs2, active compounds read low 1 | locus YAL030W, strain snc1, active compounds read low 0.998 | locus YBL061C, strain skt5, active compounds read low 0.993 | locus YBR009C, strain hhf1, active compounds read low 1.02 | locus YBR021W, strain FUR4, active compounds read low 1.03 | locus YBR023C, strain chs3, active compounds read low 0.993 | locus YBR171W, strain sec66, active compounds read low 1 | locus YBR229C, strain ROT2, active compounds read low 0.991 | locus YBR231C, strain swc5, active compounds read low 0.997 | locus YBR279W, strain paf1, active compounds read low 1 | locus YCL011C, strain gbp2, active compounds read low 1 | locus YCL016C, strain dcc1, active compounds read low 0.996 | locus YCL029C, strain bik1, active compounds read low 0.988 | locus YCL061C, strain MRC1, active compounds read low 1 | locus YCL069W, strain vba3, active compounds read low 1.01 | locus YCR088W, strain abp1, active compounds read low 1 | locus YDL005C, strain med2, active compounds read low 0.986 | locus YDL035C, strain GPR1, active compounds read low 1.04 | locus YDL040C, strain nat1, active compounds read low 0.998 | locus YDL074C, strain BRE1, active compounds read low 1.02 | locus YDL101C, strain DUN1, active compounds read low 0.965 | locus YDL134C, strain PPH21, active compounds read low 1.01 | locus YDL185W, strain tfp1, active compounds read low 0.996 | locus YDL192W, strain arf1, active compounds read low 1 | locus YDR001C, strain nth1, active compounds read low 0.997 | locus YDR069C, strain doa4, active compounds read low 1.03 | locus YDR101C, strain arx1, active compounds read low 1 | locus YDR137W, strain rgp1, active compounds read low 1.01 | locus YDR159W, strain sac3, active compounds read low 0.992 | locus YDR162C, strain NBP2, active compounds read low 1.03 | locus YDR195W, strain ref2 0.994 | locus YDR297W, strain sur2, active compounds read low 0.99 | locus YDR318W, strain mcm21, active compounds read low 0.999 | locus YDR334W, strain swr1, active compounds read low 1 | locus YDR335W, strain msn5, active compounds read low 1 | locus YDR388W, active compounds read low 1 | locus YDR392W, strain spt3, active compounds read low 0.991 | locus YDR502C, strain sam2, active compounds read low 0.999 | locus YEL003W, strain gim4, active compounds read low 1.01 | locus YEL037C, strain rad23, active compounds read low 0.996 | locus YEL061C, strain CIN8 (second series), active compounds read low 1 | locus YEL061C, strain CIN8, active compounds read low 0.999 | locus YER015W, strain faa2, active compounds read low 1.01 | locus YER016W, strain bim1, active compounds read low 0.991 | locus YER110C, active compounds read low 0.981 | locus YER111C, strain swi4, active compounds read low 1 | locus YER155C, strain BEM2 (second series), active compounds read low 0.99 | locus YER155C, strain BEM2, active compounds read low 0.974 | locus YER167W, strain BCK2, active compounds read low 0.995 | locus YFR010W, strain ubp6, active compounds read low 1 | locus YGL078C, strain dbp3, active compounds read low 0.988 | locus YGL086W, strain mad1, active compounds read low 1 | locus YGL167C, strain pmr1, active compounds read low 0.997 | locus YGL173C, strain kem1, active compounds read low 0.996 | locus YGL227W, strain vid30, active compounds read low 0.992 | locus YGL240W, strain doc1, active compounds read low 1 | locus YGL248W, strain PDE1, active compounds read low 1 | locus YGL253W, strain hxk2, active compounds read low 1 | locus YGR135W, strain pre9, active compounds read low 1.01 | locus YGR252W, strain gcn5, active compounds read low 1.04 | locus YHR013C, strain ard1, active compounds read low 0.987 | locus YHR027C, strain rpn1, active compounds read low 1.01 | locus YHR030C, strain SLT2, active compounds read low 0.999 and 1.01 | locus YHR079C, strain IRE1 (second series), active compounds read low 0.997 | locus YHR079C, strain IRE1, active compounds read low 1.04 | locus YHR094C, strain hxt1, active compounds read low 0.989 | locus YHR129C, strain ARP1, active compounds read low 0.995 | locus YHR142W, strain chs7, active compounds read low 1.01 | locus YHR200W, strain rpn10, active compounds read low 0.994 | locus YIL066C, strain RNR3, active compounds read low 1.04 | locus YIL073C, strain SPO22, active compounds read low 0.979 | locus YIL125W, strain kgd1, active compounds read low 0.995 | locus YIR030C, strain dcg1, active compounds read low 0.994 | locus YJL092W, strain hpr5, active compounds read low 0.993 | locus YJL095W, strain BCK1 (second series), active compounds read low 0.99 | locus YJL095W, strain BCK1, active compounds read low 1 and 1.04 | locus YJL115W, strain asf1, active compounds read low 0.999 | locus YJL129C, strain trk1, active compounds read low 0.999 | locus YJL134W, strain LCB3, active compounds read low 0.998 | locus YJL154C, strain vps35, active compounds read low 1 | locus YJL164C, strain tpk1, active compounds read low 1.01 | locus YJL166W, strain qcr8, active compounds read low 1 | locus YJL168C, strain set2, active compounds read low 0.991 | locus YJL187C, strain SWE1 (second series), active compounds read low 0.996 | locus YJR043C, strain POL32, active compounds read low 1.05 | locus YJR066W, strain TOR1, active compounds read low 0.958 | locus YJR075W, strain HOC1, active compounds read low 0.995 | locus YKL009W, strain mrt4, active compounds read low 0.986 | locus YKL068W, active compounds read low 0.987 | locus YKL085W, strain MDH1 (second series), active compounds read low 1.02 | locus YKL085W, strain MDH1, active compounds read low 1.02 | locus YKL160W, strain elf1, active compounds read low 0.999 | locus YKR001C, strain vps1, active compounds read low 1 | locus YKR026C, strain gcn3, active compounds read low 1 | locus YKR091W, strain srl3, active compounds read low 1 | locus YLL001W, strain dnm1, active compounds read low 0.997 | locus YLL026W, active compounds read low 0.993 | locus YLL041C, strain sdh2, active compounds read low 1 | locus YLR027C, strain aat2, active compounds read low 0.997 | locus YLR039C, strain RIC1, active compounds read low 1.03 | locus YLR058C, strain SHM2, active compounds read low 0.998 | locus YLR102C, strain apc9, active compounds read low 0.987 | locus YLR113W, strain HOG1, active compounds read low 1.02 | locus YLR221C, strain rsa3, active compounds read low 1.01 | locus YLR258W, strain gsy2, active compounds read low 0.994 | locus YLR262C, strain YPT6 (second series), active compounds read low 0.984 | locus YLR262C, strain YPT6, active compounds read low 1.04 | locus YLR268W, strain sec22, active compounds read low 0.986 | locus YLR320W, strain mms22, active compounds read low 0.999 | locus YLR330W, strain CHS5, active compounds read low 1.01 | locus YLR342W, strain FKS1 (second series), active compounds read low 1.03 | locus YLR342W, strain FKS1, active compounds read low 1.02 | locus YLR357W, strain rsc2, active compounds read low 0.962 | locus YLR370C, strain arc18, active compounds read low 1 | locus YLR371W, strain rom2, active compounds read low 0.989 | locus YLR384C, strain iki3, active compounds read low 0.982 | locus YLR418C, strain cdc73, active compounds read low 1.02 | locus YML016C, strain PPZ1, active compounds read low 0.993 | locus YML032C, strain rad52, active compounds read low 1.01 | locus YML120C, strain ndi1, active compounds read low 1 | locus YML124C, strain tub3, active compounds read low 0.996 | locus YMR058W, strain fet3, active compounds read low 0.999 | locus YMR078C, strain ctf18, active compounds read low 0.996 | locus YMR125W, strain sto1, active compounds read low 0.996 | locus YMR129W, active compounds read low 0.991 | locus YMR205C, strain PFK2, active compounds read low 1.01 | locus YMR223W, strain ubp8, active compounds read low 1.01 | locus YMR231W, strain pep5, active compounds read low 1 | locus YMR263W, strain SAP30, active compounds read low 0.989 | locus YMR307W, strain GAS1, active compounds read low 1.06 | locus YNL067W, strain RPL9B, active compounds read low 0.984 | locus YNL071W, strain lat1, active compounds read low 1 | locus YNL183C, strain NPR1, active compounds read low 0.953 | locus YNL209W, strain ssb2, active compounds read low 1.01 | locus YNL233W, strain BNI4, active compounds read low 1.01 | locus YNL248C, strain rpa49, active compounds read low 1 | locus YNL250W, strain rad50, active compounds read low 0.975 | locus YNL271C, strain bni1, active compounds read low 0.999 | locus YNL298W, strain CLA4, active compounds read low 0.995 | locus YNL307C, strain MCK1, active compounds read low 0.992 | locus YNL322C, strain KRE1 (second series), active compounds read low 0.979 | locus YNR049C, strain mso1, active compounds read low 0.984 | locus YNR052C, strain pop2, active compounds read low 0.998 | locus YOL006C, strain TOP1, active compounds read low 1.07 | locus YOL012C, strain htz1 1.05 | locus YOL147C, strain pex11, active compounds read low 0.998 | locus YOR001W, strain rrp6, active compounds read low 1 | locus YOR061W, strain CKA2, active compounds read low 1 | locus YOR069W, strain VPS5, active compounds read low 0.988 | locus YOR070C, strain gyp1, active compounds read low 1.01 | locus YOR080W, strain dia2, active compounds read low 0.99 | locus YOR083W, strain WHI5, active compounds read low 0.998 | locus YOR106W, strain vam3, active compounds read low 1.01 | locus YOR136W, strain idh2, active compounds read low 0.983 | locus YOR144C, strain elg1, active compounds read low 0.995 | locus YOR184W, strain ser1, active compounds read low 1 | locus YOR231W, strain MKK1, active compounds read low 1.02 | locus YOR265W, strain rbl2, active compounds read low 0.991 | locus YOR270C, strain vph1, active compounds read low 1.04 | locus YOR290C, strain snf2, active compounds read low 1 | locus YOR316C, strain cot1, active compounds read low 0.99 | locus YPL051W, strain arl3, active compounds read low 0.996 | locus YPL055C, strain LGE1, active compounds read low 1.03 | locus YPL078C, strain atp4, active compounds read low 0.991 | locus YPL106C, strain sse1, active compounds read low 0.984 | locus YPL240C, strain hsp82, active compounds read low 1.01 | locus YPL256C, strain CLN2, active compounds read low 1.01 | locus YPR119W, strain clb2, active compounds read low 1.01 | locus YPR141C, strain kar3, active compounds read low 0.985 | locus YPR163C, strain tif3, active compounds read low 0.995 | locus YPR167C, strain met16, active compounds read low 0.998 | strain wtn01, active compounds read low 0.989
